Test results published in PubChem BioAssay AID1159580 (chemical genetic matrix, 2015).
Several values for one entry are separate records, joined by “and”; a condition that tells them apart may be missing. Identical values can stand only once. Among all 5,500 compounds or so, about 2,000 (36%) were called active. Not shown: some 18% with an inconclusive outcome. No stated cut-off is given here; in the data, active means normalized growth mostly below about 0.91 (no sharp cut-off); inconclusive means no clear call, values can overlap the other calls; inactive means mostly above about 0.92. Some of the results follow.

Experiment: chemical genetic growth profiling, strain panel (AID 1159580);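 further: tested at 20 µM; growth read once vehicle control cultures reached saturation at 30 °C; 1 = growth at the plate median or of vehicle wells; lower values mean less growth of the strain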
Conditions: S. cerevisiae deletion strains, growth OD

Measured: normalized growth

CCCNC(=O)NS(=O)(=O)c1ccc(Cl)cc1
inactive: locus YAL013W, strain DEP1, hits give low values 1.01 and 0.978 | locus YAL021C, strain ccr4, hits give low values 1.02 | locus YAL026C, strain drs2, hits give low values 1.01 | locus YAL030W, strain snc1, hits give low values 1.01 | locus YAL040C, strain CLN3, hits give low values 1.09 | locus YBL061C, strain skt5, hits give low values 1.01 | locus YBR009C, strain hhf1, hits give low values 1.02 | locus YBR021W, strain FUR4, hits give low values 1.03 | locus YBR023C, strain chs3, hits give low values 1.02 | locus YBR171W, strain sec66, hits give low values 1.01 | locus YBR229C, strain ROT2, hits give low values 0.993 | locus YBR231C, strain swc5, hits give low values 1.01 | locus YBR279W, strain paf1, hits give low values 1.01 | locus YCL011C, strain gbp2, hits give low values 1 | locus YCL016C, strain dcc1, hits give low values 1.01 | locus YCL029C, strain bik1, hits give low values 1.01 | locus YCL061C, strain MRC1 (second series), hits give low values 0.997 | locus YCL069W, strain vba3, hits give low values 1.01 | locus YCR088W, strain abp1, hits give low values 0.996 | locus YDL005C, strain med2, hits give low values 1.01 | locus YDL035C, strain GPR1, hits give low values 1 | locus YDL040C, strain nat1, hits give low values 1.01 | locus YDL074C, strain BRE1, hits give low values 1.01 | locus YDL101C, strain DUN1, hits give low values 1.03 | locus YDL134C, strain PPH21, hits give low values 1 | locus YDL185W, strain tfp1, hits give low values 1 | locus YDL192W, strain arf1, hits give low values 1.03 | locus YDR001C, strain nth1, hits give low values 1.01 | locus YDR069C, strain doa4, hits give low values 1.03 | locus YDR101C, strain arx1, hits give low values 1.01 | locus YDR137W, strain rgp1, hits give low values 0.994 | locus YDR150W, strain NUM1, hits give low values 0.986 and 1 | locus YDR159W, strain sac3, hits give low values 1.01 | locus YDR162C, strain NBP2, hits give low values 0.984 | locus YDR195W, strain ref2 1.03 | locus YDR297W, strain sur2, hits give low values 1.02 | locus YDR318W, strain mcm21, hits give low values 1.01 | locus YDR334W, strain swr1, hits give low values 1.01 | locus YDR335W, strain msn5, hits give low values 1.02 | locus YDR363W, strain ESC2, hits give low values 0.97 | locus YDR388W, hits give low values 1.01 | locus YDR392W, strain spt3, hits give low values 1 | locus YDR502C, strain sam2, hits give low values 1.05 | locus YEL003W, strain gim4, hits give low values 1.02 | locus YEL037C, strain rad23, hits give low values 1.01 | locus YEL061C, strain CIN8 (second series), hits give low values 1.02 | locus YEL061C, strain CIN8, hits give low values 0.997 | locus YER002W, strain NOP16, hits give low values 1.01 | locus YER015W, strain faa2, hits give low values 1.02 | locus YER016W, strain bim1, hits give low values 0.989 | locus YER110C, hits give low values 0.998 | locus YER111C, strain swi4, hits give low values 1.02 | locus YER155C, strain BEM2 (second series), hits give low values 1.03 | locus YER155C, strain BEM2, hits give low values 1.01 | locus YER167W, strain BCK2, hits give low values 1 | locus YFR010W, strain ubp6, hits give low values 1.04 | locus YGL078C, strain dbp3, hits give low values 1.02 | locus YGL167C, strain pmr1, hits give low values 0.991 | locus YGL173C, strain kem1, hits give low values 1.02 | locus YGL227W, strain vid30, hits give low values 1.02 | locus YGL240W, strain doc1, hits give low values 1.03 | locus YGL248W, strain PDE1, hits give low values 1.03 | locus YGL253W, strain hxk2, hits give low values 1.01 | locus YGR135W, strain pre9, hits give low values 1.05 | locus YGR229C, strain SMI1, hits give low values 0.994 | locus YGR252W, strain gcn5, hits give low values 1.07 | locus YHR013C, strain ard1, hits give low values 1.05 | locus YHR027C, strain rpn1, hits give low values 1.01 | locus YHR030C, strain SLT2, hits give low values 0.991 and 1.01 | locus YHR079C, strain IRE1 (second series), hits give low values 1.01 | locus YHR079C, strain IRE1, hits give low values 0.986 | locus YHR094C, strain hxt1, hits give low values 1.01 | locus YHR129C, strain ARP1, hits give low values 1.01 | locus YHR142W, strain chs7, hits give low values 1.04 | locus YHR200W, strain rpn10, hits give low values 1.01 | locus YIL066C, strain RNR3, hits give low values 0.998 | locus YIL073C, strain SPO22, hits give low values 1.02 | locus YIL125W, strain kgd1, hits give low values 0.997 | locus YIR030C, strain dcg1, hits give low values 0.997 | locus YJL092W, strain hpr5, hits give low values 1 | locus YJL095W, strain BCK1 (second series), hits give low values 1.02 | locus YJL095W, strain BCK1, hits give low values 1.05 and 0.979 | locus YJL115W, strain asf1, hits give low values 1.02 | locus YJL129C, strain trk1, hits give low values 1.02 | locus YJL134W, strain LCB3, hits give low values 0.996 | locus YJL154C, strain vps35, hits give low values 1.01 | locus YJL164C, strain tpk1, hits give low values 1.01 | locus YJL166W, strain qcr8, hits give low values 1.01 | locus YJL168C, strain set2, hits give low values 1.01 | locus YJL187C, strain SWE1 (second series), hits give low values 1.03 | locus YJR043C, strain POL32, hits give low values 1 | locus YJR066W, strain TOR1, hits give low values 0.983 | locus YKL009W, strain mrt4, hits give low values 1.01 | locus YKL068W, hits give low values 0.984 | locus YKL085W, strain MDH1 (second series), hits give low values 0.979 | locus YKL085W, strain MDH1, hits give low values 0.979 | locus YKL160W, strain elf1, hits give low values 1.02 | locus YKR001C, strain vps1, hits give low values 0.992 | locus YKR026C, strain gcn3, hits give low values 0.99 | locus YKR091W, strain srl3, hits give low values 1.01 | locus YLL001W, strain dnm1, hits give low values 1.01 | locus YLL026W, hits give low values 1.02 | locus YLL041C, strain sdh2, hits give low values 0.991 | locus YLR027C, strain aat2, hits give low values 1.01 | locus YLR039C, strain RIC1, hits give low values 0.967 | locus YLR058C, strain SHM2, hits give low values 1.02 | locus YLR102C, strain apc9, hits give low values 1 | locus YLR113W, strain HOG1, hits give low values 0.99 | locus YLR221C, strain rsa3, hits give low values 1 | locus YLR258W, strain gsy2, hits give low values 1.01 | locus YLR262C, strain YPT6 (second series), hits give low values 1 | locus YLR262C, strain YPT6, hits give low values 0.977 | locus YLR268W, strain sec22, hits give low values 1.01 | locus YLR320W, strain mms22, hits give low values 1.02 | locus YLR330W, strain CHS5, hits give low values 1 | locus YLR342W, strain FKS1 (second series), hits give low values 0.984 | locus YLR342W, strain FKS1, hits give low values 1.02 | locus YLR357W, strain rsc2, hits give low values 1.03 | locus YLR370C, strain arc18, hits give low values 1.02 | locus YLR371W, strain rom2, hits give low values 0.997 | locus YLR384C, strain iki3, hits give low values 1.03 | locus YLR418C, strain cdc73, hits give low values 1.08 | locus YML016C, strain PPZ1, hits give low values 0.997 | locus YML032C, strain rad52, hits give low values 0.996 | locus YML120C, strain ndi1, hits give low values 1.02 | locus YML124C, strain tub3, hits give low values 0.997 | locus YMR058W, strain fet3, hits give low values 1 | locus YMR078C, strain ctf18, hits give low values 1 | locus YMR125W, strain sto1, hits give low values 1 | locus YMR129W, hits give low values 1.01 | locus YMR205C, strain PFK2, hits give low values 1.02 | locus YMR223W, strain ubp8, hits give low values 1.03 | locus YMR231W, strain pep5, hits give low values 1.01 | locus YMR263W, strain SAP30, hits give low values 0.991 | locus YMR307W, strain GAS1, hits give low values 1.09 | locus YNL067W, strain RPL9B, hits give low values 1.03 | locus YNL071W, strain lat1, hits give low values 1.03 | locus YNL128W, strain TEP1, hits give low values 1.01 | locus YNL153C, strain GIM3, hits give low values 1.02 and 1.01 | locus YNL175C, strain NOP13, hits give low values 1.02 | locus YNL183C, strain NPR1, hits give low values 0.935 | locus YNL197C, strain WHI3, hits give low values 1.02 | locus YNL209W, strain ssb2, hits give low values 1 | locus YNL224C, strain SQS1, hits give low values 0.983 | locus YNL233W, strain BNI4, hits give low values 1.02 | locus YNL248C, strain rpa49, hits give low values 1.09 | locus YNL250W, strain rad50, hits give low values 1 | locus YNL271C, strain bni1, hits give low values 1.01 | locus YNL298W, strain CLA4, hits give low values 0.99 | locus YNL307C, strain MCK1, hits give low values 1.01 | locus YNL322C, strain KRE1 (second series), hits give low values 1 | locus YNL322C, strain KRE1, hits give low values 0.988 | locus YNR049C, strain mso1, hits give low values 1.02 | locus YNR052C, strain pop2, hits give low values 1.01 | locus YOL012C, strain htz1 0.677 | locus YOL147C, strain pex11, hits give low values 0.996 | locus YOR001W, strain rrp6, hits give low values 1.02 | locus YOR061W, strain CKA2, hits give low values 1.01 | locus YOR069W, strain VPS5, hits give low values 0.992 | locus YOR070C, strain gyp1, hits give low values 1.01 | locus YOR080W, strain dia2, hits give low values 1.03 | locus YOR083W, strain WHI5 (second series), hits give low values 0.985 | locus YOR083W, strain WHI5, hits give low values 1.01 | locus YOR106W, strain vam3, hits give low values 1.01 | locus YOR136W, strain idh2, hits give low values 1 | locus YOR144C, strain elg1, hits give low values 1.01 | locus YOR184W, strain ser1, hits give low values 1.01 | locus YOR231W, strain MKK1, hits give low values 0.971 | locus YOR265W, strain rbl2, hits give low values 1.01 | locus YOR270C, strain vph1, hits give low values 1.01 | locus YOR290C, strain snf2, hits give low values 1.02 | locus YOR316C, strain cot1, hits give low values 1 | locus YPL051W, strain arl3, hits give low values 1.02 | locus YPL078C, strain atp4, hits give low values 1.02 | locus YPL106C, strain sse1, hits give low values 1.03 | locus YPL240C, strain hsp82, hits give low values 1.01 | locus YPL241C, strain CIN2, hits give low values 0.997 | locus YPL256C, strain CLN2, hits give low values 0.975 | locus YPR119W, strain clb2, hits give low values 0.999 | locus YPR141C, strain kar3, hits give low values 1 | locus YPR163C, strain tif3, hits give low values 1 | locus YPR167C, strain met16, hits give low values 1 | strain wtn01, hits give low values 1.01
